# From PubChem BioAssay (NCI)
# This is part of a sample that, as a whole, favours compounds with a hit. Of some 83,000 tested, about 20% had one in any assay.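 Method: cells in 96-well plates; compound added at one concentration; 48 h incubation; percent growth measured; values under 10 scored active.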 Unmarked numbers belong to inactive results. Calls of active or inactive are those of the source.
# Legend:
# Assay in all cases: NCI-60 one-dose screen, 48 h (100 = growth as untreated, 0 = no growth, -100 = all killed)
# Settings in all cases: 10 µM
# [1] = tested on: T-47D breast
# [2] = tested on: BT-549 breast
# [3] = tested on: MDA-MB-435 melanoma
# [4] = tested on: SW-620 colon
# [5] = tested on: MCF7 breast
# [6] = tested on: HCT-116 colon
# [7] = tested on: HCC-2998 colon
# [8] = tested on: KM12 colon
# [9] = tested on: MDA-MB-468 breast
Compound,growth [1],growth [2],growth [3],growth [4],growth [5],growth [6],growth [7],growth [8],growth [9]
N#Cc1ccc(-c2nn(-c3ccc(C(=O)O)cc3)cc2CNc2cccc(Br)c2)cc1,35.4%,1.51% (active),59%,61.2%,48.2%,19.9%,4.19% (active),22.4%,66%
CCCCCc1ccc(S(=O)(=O)N(C(C)=O)c2cc(-c3csc(N(C)C(C)=O)n3)ccc2N2CCN(C)CC2)cc1,30.4%,73.9%,-97.4% (active),-77.9% (active),-73.1% (active),-87.8% (active),-67.8% (active),15.7%,20.9%
O=c1[nH]c2ccccc2cc1CSc1ccc(Nc2nccc(-c3ccc4c(c3)OCO4)n2)cc1,75.5%,65.5%,93.6%,80.6%,56%,84.1%,95.5%,74.2%,72.5%
CC(=O)OC[C@@]1(C)C2CC[C@]3(C)C(CC=C4C5CC(C)(C)CC[C@]5(C(=O)Nc5ccccc5)CC[C@]43C)[C@@]2(C)C[C@@H](OC(C)=O)[C@@H]1OC(C)=O (some centres not stated),15.3%,47.7%,45.7%,36.3%,24.4%,25.4%,42.3%,49%,-4.16% (active)
O=C1NC(=NC23CC4CC(CC(C4)C2)C3)N/C1=C\c1ccc2ncoc2c1,-0.573% (active),-20.6% (active),16.8%,9.67% (active),1.42% (active),27.6%,-5.81% (active),4.28% (active),-60% (active)
CN1C(=O)N(C)C2SC(N/N=C/c3cccs3)=NC21 (configuration not stated),21.7%,21.4%,-37.6% (active),15.4%,13.3%,28.2%,54.2%,16.1%,-22.8% (active)
N#Cc1ccc(-c2nn(-c3ccc(C(=O)O)cc3)cc2CNc2ccc(Cl)cc2)cc1,74.3%,62.6%,89.7%,87.2%,70.8%,53.8%,89.4%,67%,116%
O=C(NO)c1ccc(CNc2nc(-c3ccccc3)c3ccccc3n2)cc1,-13.1% (active),18.1%,4.16% (active),-58.2% (active),7.92% (active),4% (active),-63.9% (active),11.6%,-0.98% (active)
COc1cc(/C=C/C(=O)c2ccc(NC(=O)CSc3nnc(-c4c[nH]c5ccccc45)n3-c3ccccc3)cc2)cc(OC)c1OC,69.6%,54.9%,34.1%,25.4%,10%,-30.2% (active),23.8%,48.8%,37%
Nc1nc2c(F)c(F)c(F)c(F)c2s1,91.3%,105%,101%,106%,93.7%,113%,116%,99.9%,97.9%
COc1cc2c3c(n(CCCNCCO)c(=O)c2cc1OC)-c1nc2c(cc1C3=O)OCO2,1.91% (active),25.3%,45.2%,20.2%,-11.4% (active),-49.8% (active),11.6%,40.4%,-58.8% (active)
C=C(c1ccc(OC)c(N)c1)c1cc(C)nc2ccccc12,62.6%,64.8%,-48.9% (active),18.4%,9.03% (active),8.49% (active),11.4%,10.5%,-16.3% (active)
CC1(C)[C@@H](NCO)CC[C@]2(C)[C@H]3C(=O)C=C4[C@@H]5C[C@](C)(CO)CC[C@]5(C)CC[C@@]4(C)[C@]3(C)CC[C@@H]12,63.9%,81.8%,59.9%,35.2%,33.7%,37.8%,40.8%,65.7%,47.2%
O=c1[nH]c2ccccc2cc1CSc1ccc(Nc2nccc(-c3ccc(Cl)cc3)n2)cc1,-10.3% (active),-5.03% (active),9.58% (active),2.67% (active),-5.81% (active),-38.6% (active),14.6%,23%,-67.5% (active)
COc1ccc2c(c1)N=C(C(=O)O)/C2=C/c1sc(Nc2ccc(O)cc2)nc1O,45.4%,55.4%,8.85% (active),74.7%,27.9%,64.7%,74.7%,57.9%,12.3%
O=C(N=Nc1c(O)[nH]c2ccc(Br)cc12)c1ccc2nc(-c3ccccc3)[nH]c2c1,-67.4% (active),-71% (active),-88.9% (active),-60% (active),-53.4% (active),-28.3% (active),-78% (active),2.92% (active),-85.8% (active)
CN(C)CCNC(=O)OCCCCOc1cc(O)c2c(=O)cc(-c3ccccc3)oc2c1,-65.8% (active),-59.9% (active),-51% (active),-31.7% (active),-89.8% (active),-68.9% (active),-50.8% (active),-49.8% (active),-81.1% (active)
CC1(c2ccccc2)NC(=O)N(CC(=O)Nc2ccc(C(=O)/C=C/C=C/c3ccccc3)cc2)C1=O (configuration not stated),17%,38.9%,37.1%,48.3%,3.54% (active),27.1%,87.2%,21%,3.2% (active)
O=C(N/N=C/c1ccc(-c2cccc([N+](=O)[O-])c2)o1)c1[nH]c2ccc(Br)cc2c1-c1ccccc1,75.9%,30.5%,16.6%,15.5%,1.16% (active),-53.2% (active),15%,7.57% (active),-3.87% (active)

Compound,growth [1],growth [2],growth [3],growth [4],growth [5],growth [6],growth [7],growth [8],growth [9]
COc1cc(Cn2c(C(F)(F)F)cc3c(Cl)ncnc32)ccn1,66.5%,-15.9% (active),-0.488% (active),4.9% (active),7.67% (active),-23.4% (active),-95.6% (active),30.8%,-80.9% (active)
Cc1cc(C)nc(/N=C(\N)Nc2ccc(S(=O)(=O)Nc3nc(C)cc(C)n3)cc2)n1,100%,117%,109%,109%,95.1%,110%,113%,111%,106%
O=C1Nc2cc(-c3ccc(NC(=O)c4cccs4)cc3)ccc2/C1=C/c1ccc[nH]1,22.2%,91.7%,102%,60.3%,-12.7% (active),53.3%,79.5%,39.3%,-19.7% (active)
Nc1nc(-c2ccccc2)cc(-c2cc3ccccc3nc2Cl)n1,73.7%,82.2%,94.9%,62.7%,18.4%,33.7%,103%,71.7%,77%
COc1ccc(-c2ccc(/C=N/NC(=O)c3[nH]c4ccc(Br)cc4c3-c3ccccc3)o2)cc1,37.4%,75.6%,-45.1% (active),32.4%,10.3%,18.3%,63%,39.8%,-2.91% (active)
CC(=O)Nc1ccc(-n2cnc3cc(-c4ccc(NS(C)(=O)=O)cc4)ccc32)cc1,63.2%,75.4%,51.7%,71.5%,16.8%,33.9%,21.5%,39.8%,54.6%
Cc1noc2c(Cc3ccccc3)nn(CC(=O)N/N=C/c3ccc(Br)cc3)c(=O)c12,8.11% (active),87.2%,70.2%,54.6%,45.4%,24.7%,85.3%,73.8%,78.1%
O=C1CCC(N2Cc3c(C#CCCCNC(=O)c4ccc(NC(=O)[C@@H]5NC6(CCCCC6)[C@@]6(C(=O)Nc7cc(Cl)ccc76)[C@H]5c5cccc(Cl)c5F)cc4)cccc3C2=O)C(=O)N1 (some centres not stated),38.4%,32.5%,61.6%,84.7%,5.5% (active),12.6%,58.6%,49.2%,39.3%
CC(=O)NCC1=C(C)C=C2C(=O)[C@](C)(O)C3(CC3)C(C)=C21,-11.8% (active),-46.5% (active),-80% (active),70.1%,3.29% (active),-45.1% (active),-79.4% (active),-5.71% (active),-79.7% (active)
O=C(c1ccc(O)cc1)C1[C@H](c2ccc(Br)cc2)[C@@H](c2ccccc2)NC12C(=O)Nc1ccccc12 (some centres not stated),38.4%,116%,13.4%,26.2%,8.43% (active),17.3%,-34.8% (active),1.31% (active),0.478% (active)
O=C(Nc1nc2ccccc2s1)c1ccc(Br)cc1,44.1%,90.3%,88.8%,95%,41.6%,86.2%,78.3%,72.4%,37.9%
Clc1ccc(/C=N/Nc2ncnc3sc4c(c23)CCN(Cc2ccccc2)C4)cc1,-0.297% (active),-6.23% (active),-45.3% (active),-74% (active),-47.5% (active),-93.5% (active),19.8%,-26.9% (active),-62.4% (active)
O=C1Nc2ccc(Cl)cc2/C1=C/c1cccc(OCc2ccccc2)c1,12.5%,41.9%,35.4%,45.4%,9.65% (active),17%,50.6%,38.9%,-10.2% (active)
O=C(c1ccc(Cl)cc1)C1[C@H](c2ccc(Br)cc2)[C@@H](c2ccccc2)NC12C(=O)Nc1ccccc12 (some centres not stated),1.59% (active),-9.62% (active),-46.5% (active),3.46% (active),-4.24% (active),10.7%,-39.3% (active),-3.73% (active),-6.54% (active)
COC(=O)C[C@](O)(CCCC(C)(C)O)C(=O)O[C@H]1C(OC)=C[C@@]23CCC(=O)N2CCc2cc4c(cc2[C@@H]13)OCO4,89.8%,118%,104%,91.9%,87.3%,89.7%,88%,98.3%,81.1%
CN1C/C(=C\c2ccc(O)cc2O)c2[o+]c3cc(O)ccc3cc2C1,3.02% (active),39.8%,20.4%,23.1%,11%,16.4%,25.2%,25%,-16.3% (active)
O=c1[nH]c2ccc(Cl)cc2cc1CSc1ccc(Nc2nccc(-c3ccc(Cl)cc3)n2)cc1,78.9%,81.7%,47%,3.61% (active),5.48% (active),32.9%,67%,31.4%,-20.1% (active)
Cc1ccc(-c2cc(-c3cc4ccccc4nc3Cl)[nH]c(=S)n2)cc1,57.3%,7.67% (active),-1.81% (active),78.4%,47.5%,64.5%,77.3%,61.6%,11.7%
Cc1ccc(/C=C(\C#N)n2nnc3c(F)cccc32)cc1,24.5%,-13.4% (active),8.1% (active),14%,8.62% (active),27%,-20.1% (active),-1.08% (active),37.8%
